Assay outcomes from PubChem BioAssay.
In the library only some 3.2% were active in any assay of this set; here they are far more common.
Tau fluor counter: counter-screen for tau fibril formation inhibitors | tau K18 P301L Alexa594 fluorescence, heparin fibrillization | Potency, µM (titrated, usually from 57.7 µM), for the others: at the highest dose activity change, negative = decrease | 0.93% of 280,000 active | AID 1463; further: nearly all actives have a fitted effect of over 55% in size
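Human tau K18 P301L (15 uM unlabeled, 0.24 uM Alexa 594-labeled) in 100 mM sodium acetate pH 7 with 20 uM heparin, 6 hr at 37 C. ThT 30 uM added, 1 hr ambient; Alexa 594 FP and total fluorescence read at 555/632 nm.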
TRb-SRC2 inh: disrupts binding of human TR beta to SRC2 | P10828 | TRbeta-SRC2 peptide binding, fluorescence polarization; receptor liganded with 1 µM T3 | Potency, µM (titrated, usually from 106 µM), for inactives: at the highest dose activity change, negative = inhibition, usual class: inhibitors | 0.065% of 280,000 active;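 further: plate controls were bound peptide for no effect and peptide without receptor for full effect; nearly all actives have a fitted effect of over 50% in size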
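Human TRb ligand-binding domain (0.6 uM) is mixed with 20 nM Texas Red SRC2 peptide and 1 uM T3; after compound addition and 5 hr at ambient temperature, polarization is measured and normalized to unbound and bound controls.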
Tau ThT inhib: inhibitors of human tau fibril formation, thioflavin T binding; P10636; recombinant tau K18 P301L (four-repeat tau fragment), heparin-induced fibrillization, ThT fluorescence; Potency, µM (series often up to 57.4 µM), inactives show top-dose activity, negative = inhibition, usual class: inhibitors; 2.1% of 270,000 active; further: nearly all actives have a fitted effect of over 55% in size
Target sequence (P10636 561-689 P618L limits assumed): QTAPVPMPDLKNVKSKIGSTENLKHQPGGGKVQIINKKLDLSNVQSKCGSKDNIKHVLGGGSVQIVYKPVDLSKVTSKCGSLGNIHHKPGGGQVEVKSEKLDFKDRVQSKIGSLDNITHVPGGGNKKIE
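Heparin-induced (20 uM) aggregation of recombinant human K18 P301L tau, 15 uM unlabeled with 0.24 uM labeled, pH 7 acetate buffer, 6 hr at 37 C with compound. Fibrils quantified by 30 uM ThT fluorescence after 1 hr ambient incubation.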
GoLoco inh red: RGS12 GoLoco-Gai1 interaction inhibition; Potency, µM (series often up to 61.6 µM), inactives show at the highest dose activity, negative = inhibition, actives largely listed as inhibitors; 0.44% of 230,000 active; Gai1:RGS12 GoLoco peptide FP, rhodamine, 10 min; P63096; active means well fitted inhibition curve with a large enough effect, not every such curve was filed as active; inactive means no such curve, though single readings can be large or run the other way; further: nearly all actives have a fitted effect of over 30% in size
Target sequence (P63096 whole entry, looked up): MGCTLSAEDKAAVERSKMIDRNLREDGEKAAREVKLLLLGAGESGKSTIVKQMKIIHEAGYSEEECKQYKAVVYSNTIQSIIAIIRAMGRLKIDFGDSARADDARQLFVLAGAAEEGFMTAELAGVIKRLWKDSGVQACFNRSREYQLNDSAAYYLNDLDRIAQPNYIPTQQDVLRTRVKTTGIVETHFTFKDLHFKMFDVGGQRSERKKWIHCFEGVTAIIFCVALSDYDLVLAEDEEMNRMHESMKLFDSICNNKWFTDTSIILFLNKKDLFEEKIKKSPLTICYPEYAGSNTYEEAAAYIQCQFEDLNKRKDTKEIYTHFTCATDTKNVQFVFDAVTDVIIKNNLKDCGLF
Tau fibril FP: tau fibrillization inhibition (FP) | Potency, µM (top dose mostly 57.7 µM), for inactives: at the highest dose activity, negative = inhibition, hits mostly inhibitors | AID 1468 | K18 P301L tau heparin fibrillization, Alexa594 FP, 6 h | 0.39% of 280,000 active; further: nearly all actives have a fitted effect of over 55% in size
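Recombinant K18 P301L […], labeled with Alexa 594 at 0.24 uM over 15 uM unlabeled; heparin inducer 20 uM final; 37 C, 6 hr; FP endpoint.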
TexasRed fluor: Texas Red fluorescence interference in TRb-SRC2 counter-screen. TRb/SRC2 Texas Red total fluorescence interference. Potency, µM (highest dose often 106 µM), for the others: at the highest dose fluorescence change, negative = quenching. 0.29% of 280,000 active. AID 1479; active means well fitted curve in either direction with a large enough effect; inconclusive means small, poorly fitted or top-dose-only effect
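Flags fluorescent or light-absorbing compounds by total fluorescence, S + 2P, at 555 nm excitation and 632 nm emission. Mixture: 20 nM Texas Red SRC2 peptide, 0.6 uM human TRb LBD, 1 uM T3, 5% DMSO; compound exposure 5 h at ambient temperature.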
* hit, by the source's call; [ ] = dose if it differs, or a comment. Unless noted, the call rests on the fitted dose curve; in most records, active means well fitted curve in the direction sought with a large enough effect; inconclusive means small, poorly fitted or top-dose-only effect, or another doubt; inactive means no such curve, though single readings can be large; an effect the other way counts as inactive or inconclusive. Unless noted, on the % scale 0 is the no-effect control and ±100 the full control effect; potency means the concentration at half of the fitted maximal effect.

Screening O=C(c1ccncc1)N1CCC2(CC1)CN(c1ccncc1)C2 returned GoLoco inh red 8%.
Screening CCOC(=O)CN=C1CC(C)(C)CC2=C1Sc1ncnc(N(C)C)c1N2 returned Tau fluor counter inconclusive, TRb-SRC2 inh -13%, Tau ThT inhib 16µM*, GoLoco inh red 12%, Tau fibril FP -19% and TexasRed fluor 3%.
`CC(C)c1ccc(OCC(=O)NCC(c2ccc(Cl)cc2)N2CCOCC2)cc1` (stereo not drawn) gave Tau fluor counter -4%, TRb-SRC2 inh 2%, Tau ThT inhib -4%, Tau fibril FP 9% and TexasRed fluor -40%.
CCN(Cc1ccccc1)C(=O)CCc1c(C)nc2c(c(C)nn2-c2ccc(C)c(C)c2)c1C was read as Tau fluor counter -15%, TRb-SRC2 inh -1%, Tau ThT inhib -15%, Tau fibril FP -9% and TexasRed fluor -4%.
O=[N+]([O-])c1ccc2nc(-c3ccncc3)[nH]c2c1 was read as Tau fluor counter -15%, TRb-SRC2 inh -3%, Tau ThT inhib -18%, GoLoco inh red -4%, Tau fibril FP 11% and TexasRed fluor -2%.
Screening COc1ccc(-n2c(N)c(C(=O)NCC3CCCO3)c3nc4ccccc4nc32)c(OC)c1 (stereo not drawn) returned Tau fluor counter inconclusive, TRb-SRC2 inh inconclusive, Tau ThT inhib 28µM*, GoLoco inh red 10%, Tau fibril FP -2% and TexasRed fluor -7%.
Cc1cccc(C(=O)Oc2ccccc2/C=N/Nc2ccc([N+](=O)[O-])cc2)c1 was read as Tau fluor counter 4µM*[quencher], TRb-SRC2 inh -3%, Tau ThT inhib inconclusive, GoLoco inh red 2%, Tau fibril FP 7% and TexasRed fluor 6%.
CC/C=C\C/C=C\C/C=C\C/C=C\C/C=C\C/C=C\CCC(=O)NCC(=O)O was read as Tau fluor counter 4%, TRb-SRC2 inh 0%, Tau ThT inhib -4%, GoLoco inh red 5%, Tau fibril FP 8% and TexasRed fluor -3%.
For COc1ccccc1N1CCN(C(=O)c2nc(SC)ncc2Cl)CC1 the results were Tau fluor counter -12%, TRb-SRC2 inh -1%, Tau ThT inhib -5%, Tau fibril FP -4% and TexasRed fluor 6%.
CC(C)S(=O)(=O)c1csc(NC(=O)Nc2cc(Cl)ccc2Cl)c1Cl was read as Tau fluor counter inconclusive, TRb-SRC2 inh -1%, Tau ThT inhib 2%, GoLoco inh red 1%, Tau fibril FP 22µM* and TexasRed fluor -4%.
Screening O=C(/C=C/c1cccnc1)c1cc(F)ccc1O returned Tau fluor counter 26%, TRb-SRC2 inh 3%, Tau ThT inhib -5%, GoLoco inh red -3%, Tau fibril FP 14% and TexasRed fluor -1%.
Screening N[C@H](CS)C(=O)O returned Tau fluor counter -12%, TRb-SRC2 inh -3%, Tau ThT inhib inconclusive, GoLoco inh red 4%, Tau fibril FP inconclusive and TexasRed fluor 0%.
Screening Oc1cc2c(cc1O)C(c1ccccc1)CNCC2 (stereo not drawn) returned Tau fluor counter inconclusive, TRb-SRC2 inh 2%, Tau ThT inhib inconclusive, GoLoco inh red -21%, Tau fibril FP inconclusive and TexasRed fluor -4%.
`Cc1cccc(OCC(=O)N=Nc2c(O)[nH]c3ccc([N+](=O)[O-])cc23)c1` gave Tau fluor counter inconclusive, TRb-SRC2 inh 7%, Tau ThT inhib 4µM*, GoLoco inh red -10%, Tau fibril FP -7% and TexasRed fluor -2%.
Screening CCOC(=O)CC1C(=O)NCCN1c1nc2c(C)cccn2c(=O)c1/C=C1\SC(=S)N(CC(C)C)C1=O (stereo not drawn) returned Tau fluor counter -13%, TRb-SRC2 inh 11%, Tau ThT inhib 10µM*, GoLoco inh red 160%, Tau fibril FP -11% and TexasRed fluor -3%.
O=CN/C=C/c1cc(F)cc(F)c1F was read as Tau fluor counter -2%, TRb-SRC2 inh 5%, Tau ThT inhib -1%, GoLoco inh red -2%, Tau fibril FP -3% and TexasRed fluor 1%.
COc1cc(/C=C2/C(=O)NN(c3cccc(F)c3)C2=O)ccc1OC(=O)c1ccco1 was read as Tau fluor counter -15%, TRb-SRC2 inh -5%, Tau ThT inhib inconclusive, GoLoco inh red -3%, Tau fibril FP 3% and TexasRed fluor 2%.
`CCCOC(=O)c1ccc(NC(=O)/C=C/c2cccs2)cc1` gave Tau fluor counter 14µM*[quencher], TRb-SRC2 inh -3%, Tau ThT inhib 4%, GoLoco inh red 2%, Tau fibril FP inconclusive and TexasRed fluor -1%.
CC(=O)N1c2ccccc2C2(O)N=C(C)SC12 (stereo not drawn) was read as Tau fluor counter 1%, TRb-SRC2 inh 2%, Tau ThT inhib 5%, GoLoco inh red 7.9µM*, Tau fibril FP 0% and TexasRed fluor 1%.
For CN(/C=C/c1c([N+](=O)[O-])c(=O)n(C)c(=O)n1C)c1ccccc1 the results were Tau fluor counter 3%, TRb-SRC2 inh -6%, Tau ThT inhib 5%, GoLoco inh red 12%, Tau fibril FP 10%[2.34 µM] and TexasRed fluor -4%.
`O=C(O)c1cccc(Nc2cc(Cl)c3nonc3c2[N+](=O)[O-])c1` gave Tau fluor counter inconclusive, TRb-SRC2 inh 6%, Tau ThT inhib 3.5µM*, GoLoco inh red -35%, Tau fibril FP 2% and TexasRed fluor -4%.
COc1cc(/C=C2\SC(=S)NC2=O)ccc1OS(=O)(=O)c1ccccc1 was read as Tau fluor counter inconclusive, TRb-SRC2 inh -3%, Tau ThT inhib 16µM*, GoLoco inh red 27%, Tau fibril FP 9% and TexasRed fluor -2%.
Screening CCC(C)(C)C1CCC(O)CC1 (stereo not drawn) returned TRb-SRC2 inh 1%[201 µM] and TexasRed fluor 1%[201 µM].
For CCOc1ccc(-c2c(C)nn3c(C)c(C(=O)NCc4ccc(Cl)cc4)cnc23)cc1OCC the results were Tau fluor counter -16%, TRb-SRC2 inh -11%, Tau ThT inhib -9%, Tau fibril FP 2% and TexasRed fluor 251µM*[quencher].
`CCCC(C)C(=O)Nc1nc(C)c(-c2csc(Nc3ccc(Cl)cc3)n2)s1` (stereo not drawn) gave Tau fluor counter 16µM*[quencher], TRb-SRC2 inh 5%, Tau ThT inhib inconclusive, GoLoco inh red 72%, Tau fibril FP 11% and TexasRed fluor 8%.
`O=[N+]([O-])c1ccccc1S(=O)(=O)N1CCN(Cc2cc3c(cc2O)OCO3)CC1` gave Tau fluor counter 11µM*[quencher], TRb-SRC2 inh -1%, Tau ThT inhib inconclusive, GoLoco inh red -1%, Tau fibril FP inconclusive and TexasRed fluor -3%.
